# Values joined by “and” are separate entries in the source; they are usually repeats but may differ in a detail not shown here. Equal values may be shown once. A structure can be active in one record and inactive in another. Active and inactive are the calls of the source. Rule for the calls: active = hit-call score of the fitted dose curve at least 0.9, where 1 is the maximum; inactive = score below 0.9.
# Read-out: Apoptosis regulator Bcl-2 (Homo sapiens) (UniProt P10415)
# Assay: LTEA_HepaRG_BCL2: Life Technologies and Expression Analysis (LTEA) Assay for Bcl-2 gene using HepaRG (AID 2283475);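 note: BCL2 transcript by TaqMan qRT-PCR normalised to ACTB GAPDH and POLR2A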
# Details: mRNA level, 48 h; actives raise or lower the signal
# Summary of the method: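 Expression change of BCL2 mRNA in HepaRG after 48 h dosing, quantified by TaqMan qRT-PCR against three endogenous controls. Concentration-response used eight points up to 100 uM, vehicle 0.5% DMSO.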
# Chain of Apoptosis regulator Bcl-2 (Homo sapiens) (P10415 whole entry, looked up): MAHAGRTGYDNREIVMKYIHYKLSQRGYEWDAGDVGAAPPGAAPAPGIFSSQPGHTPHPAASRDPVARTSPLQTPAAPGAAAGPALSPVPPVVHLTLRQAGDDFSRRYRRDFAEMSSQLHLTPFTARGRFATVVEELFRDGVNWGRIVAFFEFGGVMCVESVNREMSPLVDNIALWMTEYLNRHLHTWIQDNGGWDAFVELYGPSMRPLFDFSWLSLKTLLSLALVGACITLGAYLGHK
# Chain of Caspase-3 (Homo sapiens) (P42574 whole entry, looked up): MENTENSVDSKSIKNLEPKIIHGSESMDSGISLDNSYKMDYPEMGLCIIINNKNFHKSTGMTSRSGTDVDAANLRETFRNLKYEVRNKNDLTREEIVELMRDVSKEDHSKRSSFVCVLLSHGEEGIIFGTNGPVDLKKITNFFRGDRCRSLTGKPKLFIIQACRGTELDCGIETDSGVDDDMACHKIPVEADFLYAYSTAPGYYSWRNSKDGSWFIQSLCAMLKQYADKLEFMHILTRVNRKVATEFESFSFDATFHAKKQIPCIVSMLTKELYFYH
SMILES,outcome,AC50
O=C(O)C(F)(F)C(F)(F)C(F)(F)C(F)(F)C(F)(F)C(F)(F)C(F)(F)F,inactive,
CC(C)N(C(=O)COc1nnc(C(F)(F)F)s1)c1ccc(F)cc1,inactive,
OCCOc1ccccc1,inactive,
O=C(Nc1ccccc1)Nc1cnns1,inactive,
CNC(=O)CSP(=S)(OC)OC,inactive,
ClC1C(Cl)C(Cl)C(Cl)C(Cl)C1Cl (stereo not drawn),inactive,
CCCN(CCC)c1c([N+](=O)[O-])cc(C(F)(F)F)cc1[N+](=O)[O-],inactive,
O=S(=O)(O)C(F)(F)C(F)(F)C(F)(F)C(F)(F)C(F)(F)C(F)(F)C(F)(F)C(F)(F)F,,50 µM (active) and 65.5 µM (active) and 48 µM (active)
CN1CSC(=S)N(C)C1,inactive,
CC1(c2ccc(Oc3ccccc3)cc2)OC(=O)N(Nc2ccccc2)C1=O (stereo not drawn),,9.6 µM (active)
O=C1c2ccccc2C(=O)N1SC(Cl)(Cl)Cl,inactive,
CCOC1Oc2ccc(OS(C)(=O)=O)cc2C1(C)C (stereo not drawn),,82.1 µM (active)
CC(C)(C)C(O)C(Oc1ccc(Cl)cc1)n1cncn1 (stereo not drawn),inactive,
COc1nn(CSP(=S)(OC)OC)c(=O)s1,inactive,
O=C(NC(=O)c1c(F)cccc1F)Nc1ccc(OC(F)(F)C(F)OC(F)(F)F)c(Cl)c1 (stereo not drawn),inactive,
O=C(O)CCCOc1ccc(Cl)cc1Cl,inactive,
O=[N+]([O-])/N=C1\NCCN1Cc1ccc(Cl)nc1,inactive,
Clc1ccccc1-c1nnc(-c2ccccc2Cl)nn1,inactive,
Oc1cc(Cl)ccc1Oc1ccc(Cl)cc1Cl,inactive,
CCC(C)Nc1c([N+](=O)[O-])cc(C(C)(C)C)cc1[N+](=O)[O-] (stereo not drawn),inactive,
Oc1ccc(Cl)cc1Cc1ccccc1,inactive,
CNC(=O)/C=C(\C)OP(=O)(OC)OC,inactive,

# Read-out: Bcl-2 (BID) gene, BID (gene 637)
# Assay: LTEA_HepaRG_BID: Life Technologies and Expression Analysis (LTEA) Assay for Bcl-2 (BID) gene using HepaRG (AID 2283476)
# Details: mRNA level, 48 h; actives raise or lower the signal
# Summary of the method: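 Gain or loss of BID expression is fitted relative to 0.5% DMSO vehicle. Human HepaRG liver cells received a 48 h chemical exposure over an eight-point concentration range.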
SMILES,outcome,AC50
O=C(O)C(F)(F)C(F)(F)C(F)(F)C(F)(F)C(F)(F)C(F)(F)C(F)(F)F,inactive,
CC(C)N(C(=O)COc1nnc(C(F)(F)F)s1)c1ccc(F)cc1,inactive,
OCCOc1ccccc1,inactive,
O=C(Nc1ccccc1)Nc1cnns1,inactive,
CNC(=O)CSP(=S)(OC)OC,inactive,
ClC1C(Cl)C(Cl)C(Cl)C(Cl)C1Cl (stereo not drawn),inactive,
CCCN(CCC)c1c([N+](=O)[O-])cc(C(F)(F)F)cc1[N+](=O)[O-],inactive,
O=S(=O)(O)C(F)(F)C(F)(F)C(F)(F)C(F)(F)C(F)(F)C(F)(F)C(F)(F)C(F)(F)F,inactive,
CN1CSC(=S)N(C)C1,inactive,
CC1(c2ccc(Oc3ccccc3)cc2)OC(=O)N(Nc2ccccc2)C1=O (stereo not drawn),inactive,
O=C1c2ccccc2C(=O)N1SC(Cl)(Cl)Cl,inactive,
CCOC1Oc2ccc(OS(C)(=O)=O)cc2C1(C)C (stereo not drawn),inactive,
CC(C)(C)C(O)C(Oc1ccc(Cl)cc1)n1cncn1 (stereo not drawn),inactive,
COc1nn(CSP(=S)(OC)OC)c(=O)s1,inactive,
O=C(NC(=O)c1c(F)cccc1F)Nc1ccc(OC(F)(F)C(F)OC(F)(F)F)c(Cl)c1 (stereo not drawn),inactive,
O=C(O)CCCOc1ccc(Cl)cc1Cl,inactive,
O=[N+]([O-])/N=C1\NCCN1Cc1ccc(Cl)nc1,inactive,
Clc1ccccc1-c1nnc(-c2ccccc2Cl)nn1,inactive,
Oc1cc(Cl)ccc1Oc1ccc(Cl)cc1Cl,inactive,10.1 µM (active)
CCC(C)Nc1c([N+](=O)[O-])cc(C(C)(C)C)cc1[N+](=O)[O-] (stereo not drawn),inactive,
Oc1ccc(Cl)cc1Cc1ccccc1,inactive,
CNC(=O)/C=C(\C)OP(=O)(OC)OC,inactive,

# Read-out: Caspase-3 (Homo sapiens) (UniProt P42574)
# Assay: LTEA_HepaRG_CASP3: Life Technologies and Expression Analysis (LTEA) Assay for cysteine-aspartic acid protease (CASP3) using HepaRG (AID 2283477)
# Details: mRNA level, 48 h; actives raise or lower the signal
# Summary of the method: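 Differentiated human HepaRG cells in serum-free induction medium were exposed 48 h to 8-point half-log concentrations from 100 uM (0.5% DMSO vehicle). CASP3 mRNA was measured by qRT-PCR, normalised to ACTB, GAPDH and POLR2A, with bidirectional fitting against DMSO.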
SMILES,outcome,AC50
O=C(O)C(F)(F)C(F)(F)C(F)(F)C(F)(F)C(F)(F)C(F)(F)C(F)(F)F,inactive,
CC(C)N(C(=O)COc1nnc(C(F)(F)F)s1)c1ccc(F)cc1,inactive,
OCCOc1ccccc1,inactive,
O=C(Nc1ccccc1)Nc1cnns1,inactive,
CNC(=O)CSP(=S)(OC)OC,inactive,
ClC1C(Cl)C(Cl)C(Cl)C(Cl)C1Cl (stereo not drawn),inactive,
CCCN(CCC)c1c([N+](=O)[O-])cc(C(F)(F)F)cc1[N+](=O)[O-],inactive,
O=S(=O)(O)C(F)(F)C(F)(F)C(F)(F)C(F)(F)C(F)(F)C(F)(F)C(F)(F)C(F)(F)F,inactive,22.1 µM (active)
CN1CSC(=S)N(C)C1,inactive,
CC1(c2ccc(Oc3ccccc3)cc2)OC(=O)N(Nc2ccccc2)C1=O (stereo not drawn),inactive,
O=C1c2ccccc2C(=O)N1SC(Cl)(Cl)Cl,inactive,
CCOC1Oc2ccc(OS(C)(=O)=O)cc2C1(C)C (stereo not drawn),inactive,
CC(C)(C)C(O)C(Oc1ccc(Cl)cc1)n1cncn1 (stereo not drawn),inactive,
COc1nn(CSP(=S)(OC)OC)c(=O)s1,inactive,
O=C(NC(=O)c1c(F)cccc1F)Nc1ccc(OC(F)(F)C(F)OC(F)(F)F)c(Cl)c1 (stereo not drawn),inactive,
O=C(O)CCCOc1ccc(Cl)cc1Cl,inactive,
O=[N+]([O-])/N=C1\NCCN1Cc1ccc(Cl)nc1,,26.7 µM (active)
Clc1ccccc1-c1nnc(-c2ccccc2Cl)nn1,inactive,
Oc1cc(Cl)ccc1Oc1ccc(Cl)cc1Cl,inactive,
CCC(C)Nc1c([N+](=O)[O-])cc(C(C)(C)C)cc1[N+](=O)[O-] (stereo not drawn),inactive,
Oc1ccc(Cl)cc1Cc1ccccc1,inactive,
CNC(=O)/C=C(\C)OP(=O)(OC)OC,inactive,

# From PubChem BioAssay (EPA / NIEHS)
